Most compounds without a hit are left out; they make up all but 17% or so of the library.
DT40 TDP1 CPT: DT40-hTDP1 cell growth loss with CPT; chicken DT40 Tdp1-/-;hTDP1 cells + 20 nM CPT, ATP luminescence, 48 h; Potency, µM (top dose mostly 46.2 µM), usual class: inhibitors; hit rate 12% among 420,000; AID 686979; also: nearly all actives have a fitted effect of over 55% in size
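Chicken DT40 Tdp1-/- cells stably complemented with human TDP1 were seeded at 400 cells/well in medium containing 20 nM camptothecin, exposed to pin-transferred compounds, and grown at 37 °C for at least 48 hr. Viability was read as ATP luminescence.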
DT40 TDP1 no CPT: qHTS for Inhibitors of human tyrosyl-DNA phosphodiesterase 1 (TDP1): qHTS in cells in absence of CPT; Potency, µM (top dose mostly 46.2 µM), usual class: inhibitors; DT40 Tdp1-/- hTDP1 cells, no CPT, ATP luminescence, 48 h; hit rate 15% among 420,000; also: nearly all actives have a fitted effect of over 55% in size
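Cells were dispensed at 400 per well, compounds added by pin tool, plates incubated ≥48 hr at 37 °C, then CellTiter-Glo added for 30 min at room temperature before luminescence reading. Line: DT40 Tdp1-/- complemented with hTDP1; camptothecin omitted.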
TDP1 block: TDP1 (human) enzyme inhibition | recombinant TDP1, AlphaScreen DNA substrate cleavage | hit rate 0.28% among 350,000 | Q9NUW8 | AID 485290 | Potency, µM (titrated, usually from 130 µM), hits mostly inhibitors; also: nearly all actives have a fitted effect of over 40% in size
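Enzyme-compound mixtures sat 15 min at room temperature, followed by a 5 min reaction with 15 nM final substrate and 10 min with AlphaScreen beads. Recombinant human Tdp1 was used at 1 nM final.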
ClpP mod: qHTS Assay for Activators of ClpP | ATP-dependent Clp protease proteolytic subunit (Bacillus subtilis (strain 168)), P80244 | purified B. subtilis ClpP, FRET peptide cleavage, 20 min | Potency, µM (titrated, usually from 57.5 µM) | hit rate 1.9% among 340,000 | AID 651965, 2013; active = well fitted falling curve with a large enough effect; inconclusive = small, poorly fitted or top-dose-only effect; inactive = no such curve, though single readings can be large or run the other way; also: the source files actives as falling curves though it sought activators and does not explain the sign; nearly all actives have a fitted effect of over 65% in size
Target sequence (P80244 whole entry, looked up): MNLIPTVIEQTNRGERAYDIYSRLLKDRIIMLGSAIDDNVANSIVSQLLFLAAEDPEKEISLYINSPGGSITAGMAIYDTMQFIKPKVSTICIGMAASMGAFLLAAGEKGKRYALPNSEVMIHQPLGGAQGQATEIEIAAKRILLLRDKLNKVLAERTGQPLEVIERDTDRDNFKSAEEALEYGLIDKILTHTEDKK
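FRET quenching reversal measured ClpP activation: 10 microg/mL B. subtilis ClpP at pH 8 with the FRET-FV decapeptide, read at 430 nm after 320 nm excitation. The 20-min minus 0-min signal was scaled between DMSO/no-enzyme wells and ADEP (5.8 microM final).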
Hits are given with their value; - = inactive; ? = inconclusive; . = no result shown; [ ] = another dose, or the depositor's remark. Unless noted, calls follow the shape of the dose curve; as a rule, active = well fitted curve in the direction sought with a large enough effect; inconclusive = small, poorly fitted or top-dose-only effect, or another doubt; inactive = no such curve, though single readings can be large; an effect the other way counts as inactive or inconclusive.

SMILES	DT40 TDP1 CPT	DT40 TDP1 no CPT	TDP1 block	ClpP mod
CNC(C)C#Cc1ccc2oc3cc(C)c(C)cc3c(=O)c2c1 (configuration not stated)	?	14.6µM	.	-
CC(=O)C1CCC2C3CCC4CC(O)CCC4(C)C3CC(O)C12C (configuration not stated)	-	-	-	.
O=C(NCCCN1CC1)Nc1cccc2ccccc12	1.64µM	7.31µM	.	25.1µM
COCCNC(=O)c1c(NC(=O)c2ccc(Br)o2)n(Cc2ccccc2)c2nc3ccccc3nc12	18.4µM	?	-	-
CNC(C)C1CC[C@H](N)[C@@H](OC2C(N)C[C@H](N)[C@@H](OC3OC[C@](C)(O)C(NC)[C@H]3O)C2O)O1 (some centres not stated)	-	-	-	.
Cc1ccc(C(C#N)=Cc2ccc3c(c2)OCO3)cc1	?	12µM	.	-
Cc1ccc(N)cc1N	-	-	-	-
O=C(C1CCN(S(=O)(=O)c2ccc(Br)s2)CC1)N1CCN(c2ccc(F)cc2)CC1	?	20.6µM	-	-
Cc1ccc(-c2csc(NC(CO)c3nc4ccccc4n3CCOCCO)n2)cc1 (configuration not stated)	?	23µM	.	-
CCOc1cc2c(cc1OCC)-n1cccc1C(c1ccc(OC)cc1)NC2 (configuration not stated)	?	18.4µM	.	.
O=c1c2ccccc2nc(/C=C/c2ccc3c(c2)OCO3)n1-c1ccccc1	?	23.1µM	-	-
COC(=O)C1=C(c2ccc(Cl)c(C(F)(F)F)c2)C[C@@H]2CC[C@H]1N2C(=O)NCc1ccco1	?	21µM	-	-
CCC(C=C[C@@H]1OC(=O)C=C[C@H]1C)=C[C@H](C)CC=CC(C)=C[C@@H](C)C(=O)[C@@H](C)[C@H](O)[C@@H](C)CC(C)=CC(=O)O	.	.	1.3µM	.
CC1=CC2OC3CC4OC(=O)C=CC=CC(C(C)O)OCC(O)C5(C)OC5C(=O)OCC2(CC1O)C4(C)C31CO1 (configuration not stated)	0.092µM	0.146µM	.	-
COC(=O)C1=C(c2ccc(OC(F)(F)F)cc2)C[C@@H]2CC[C@H]1N2C(=O)NCCOc1ccccc1	23µM	18µM	-	-
CCCCCSc1cc(OC)c(CCN)cc1OC	5.8µM	2.91µM	-	-
C[C@H]1CC[C@@H]2[C@@H](C)[C@H]3[C@H](C[C@H]4[C@@H]5CC=C6C[C@@H](O[C@@H]7O[C@H](CO)[C@H](O)[C@H](O[C@@H]8O[C@H](CO)[C@@H](O)[C@H](O)[C@H]8O)[C@H]7O[C@@H]7O[C@@H](C)[C@H](O)[C@@H](O)[C@H]7O)CC[C@]6(C)[C@H]5CC[C@]34C)N2C1	15µM	?	-	-
O=C1NC(=O)C(=Cc2coc3ccc(O)cc3c2=O)C(=O)N1	16µM	21µM	.	-
COC(=O)C1=C(C)NC(=S)NC1c1ccc(N(CCCl)CCCl)cc1Cl (configuration not stated)	9.2µM	20.6µM	.	-
COc1ccc(/C=C/C(=O)Nc2ccc(C)cc2)cc1	-	?	-[12.3 µM]	-
Nc1c(Cl)c(Cl)nc(C(=O)O)c1Cl	.	.	-	.
CC(O)C1C=CC=CC(=O)OC2CC3OC4C5OC5(C)C(O)CC4(COC(=O)C(O)C(C)CCO1)C2(C)C31CO1 (configuration not stated)	0.13µM	0.146µM	.	31.6µM
C[C@H]1CC2C3CC=C4C[C@@H](O)CC[C@]4(C)C3CC[C@]2(C)[C@H]1O (some centres not stated)	-	-	-	.
CN1CCN(C(=O)COc2ccc(S(=O)(=O)Nc3ccc(F)cc3)cc2)CC1	-	-	-	-
C=CCN1C(=O)NC(=O)/C(=C/c2ccc(OC)c(COc3ccc(NC(C)=O)cc3)c2)C1=O	2.59µM	3.66µM	-	.
SMILES	DT40 TDP1 CPT	DT40 TDP1 no CPT	TDP1 block	ClpP mod
CCOc1ccc(NCc2cccn2-c2nnc(N3CCC(C(=O)NCc4ccc(C)cc4)CC3)s2)cc1	9.2µM	7.31µM	-	-
O=C1NC(=O)c2c1c1c3ccccc3n3c1c1c2c2ccccc2n1C1CCC3O1	.	.	-	.
C=CCC1(C(C)CCC)C(=O)N=C(S)NC1=O (configuration not stated)	-	-	-	.
O=C(O)Cc1ccc(OCCNC[C@H](O)c2ccccc2)cc1	-	?	-	.
Cc1cccc(CN2C(=O)CN=C(c3ccccc3)c3cc(Cl)ccc32)c1	?	16.4µM	-	-
CC1c2ccccc2-n2nncc2CN1C (configuration not stated)	-	-	.	-
CCOC(=O)CCCc1cc[c]([Sb](=[O])([OH])[OH])cc1	-	-	0.251µM	-
COC(=O)C1=C(c2ccc(F)cc2OCc2ccccc2)C[C@@H]2CC[C@H]1N2C(=O)NCc1ccc([N+](=O)[O-])cc1	?	?	-	-
COC(=O)C1=C(c2cccc(OCc3ccccc3)c2)C[C@@H]2CC[C@H]1N2C(=O)NCc1ccccc1OC	?	23.1µM	-	-
O=C(Nc1ccccc1)N1CCC2(CC1)CCN(C(=O)Oc1ccccc1)CC2	-	?	.	.
CC(=O)CC(c1ccccc1)c1c(O)c2cccc(O)c2oc1=O (configuration not stated)	.	.	-	.
Cc1ccc(NC(=O)c2cc(-c3cc(Cl)ccc3C)n[nH]2)cc1NS(C)(=O)=O	23µM	?	.	-

Screening results from PubChem.
